The test addresses Genome polyprotein (Dengue virus type 2 (strain 16681-PDK53)) (UniProt P29991). The test is described as follows: flavivirus cap methylation enzyme inhibition – biochemical, confirmation dose response, primary screen (AID 588689). As to conditions: Dengue-2 NS5 methyltransferase capping enzyme assay, at 25 µM, stronger effect = higher value.
[1] abbreviates: measured here: pilot screen replicate inhibition.

In all, about 340,000 compounds went through this assay and about 1,000 (0.29%) were called active. Rule as the data show it: inconclusive = inhibition above about 29% without an active follow-up result; inactive = below that. Not all results are given here. Results with a measured potency or affinity are listed apart.

The term inhibition denotes the drop in the measured response relative to a control, in per cent. Take `COc1ccc(OC)c(NC(=O)Nc2cccnc2)c1`: the inhibition was 1.62% (inactive).
For `Cc1cc(C)c(NC(=O)CN2C(=O)NC3(CCCCC3)C2=O)c(Cl)c1`, the inhibition was -4.81% (inactive).
Still for that read-out and setting: for `CCCCn1nc(NS(=O)(=O)c2cccc3nonc23)c2cc3cccc(C)c3nc21` the value was 27.8% (inactive); for `CCCn1nc(NS(=O)(=O)c2cccc3nonc23)c2cc3ccccc3nc21`, 0.45% (inactive).
Turning to `COc1ccc(S(=O)(=O)NCC2CCCN(C(=O)CSC)C2)cc1` (stereo not drawn), the inhibition was -2.61% (inactive). Further, the inhibition under setting [1] is 0.01%.
Consider `C=CCN(C(=O)Cc1cccs1)c1nc(-c2ccc(S(C)(=O)=O)cc2)cs1`, for which the inhibition is -10.3% (inactive).
The same measure, in the same setting: the figure for `Cc1[nH][nH]c(=O)c1C(c1ccc(-c2ccccc2C(=O)O)o1)c1c(C)[nH][nH]c1=O` is 39% (inactive); for `Cc1[nH][nH]c(=O)c1C(c1ccc(-c2cccc(C(=O)O)c2)o1)c1c(C)[nH][nH]c1=O` it is 21.1% (inactive).
Turning to `Cc1cc(S(=O)(=O)N2CCCOC2CNC(=O)C(=O)NCCc2ccco2)ccc1F` (stereo not drawn), the inhibition is 0.64% (inactive).
Same read-out and setting: for `COc1ccccc1OCCNC(=O)C(CCSC)NS(=O)(=O)c1ccccc1F` (stereo not drawn) the value was -7.2% (inactive); for `CC(Oc1ccccc1)C(=O)NNS(=O)(=O)c1ccc([N+](=O)[O-])cc1` (stereo not drawn), -1.92% (inactive); for `COc1ccc(-n2c(SCC(=O)Nc3cc(C)on3)nc3ccc(O)cc3c2=O)cc1OC`, -6.42% (inactive).
On the same count and under the same terms, for `O=C1NC(=S)N/C1=C/c1cccc([N+](=O)[O-])c1` the value was 1.48% (inactive).
On the same count and under the same terms, for `O=[N+]([O-])c1cccc(/C=N/N=C\c2ccccc2)c1` the value was -0.78% (inactive); for `NS(=O)(=O)c1ccc(NCc2c(F)cccc2Cl)cc1`, 4.17% (inactive).
For the molecule `O=C(O)c1cc(NCc2c(F)cccc2Cl)ccc1N1CCOCC1`, the inhibition is -2.05% (inactive).
Same read-out and setting: for `CN1CCC(=NNC(=O)c2ccco2)CC1` the value was 17.7% (inactive); for `Cc1ccccc1C(=O)NC(=S)Nc1ccc2[nH]c(=O)[nH]c2c1`, -1.8% (inactive).
On to `C[C@H](CO)N1C[C@H](C)[C@@H](CN(C)S(=O)(=O)c2ccc(F)cc2)Oc2ccc(NS(=O)(=O)c3ccccc3)cc2C1=O`, for which the inhibition is 0.4% (inactive).
Same read-out and setting: for `CCC(C)C1=CC(=Nc2c(C)n(C)n(-c3ccccc3)c2=O)C=C(C(C)CC)C1=O` (stereo not drawn) the value was 4.41% (inactive); for `Cc1c(N=C2C(=O)Nc3ccccc32)c(=O)n(-c2ccccc2)n1C`, 2.78% (inactive); for `CC1=CC(=Nc2c(C)n(C)n(-c3ccccc3)c2=O)C=C(C)C1=O`, 2.89% (inactive).
The same measure, in the same setting: for `Cc1c(N=c2scc(-c3ccccc3)n2C)c(=O)n(-c2ccccc2)n1C` the value was -7.91% (inactive); for `CCC1CCCCN1C(=O)COc1ccc(S(=O)(=O)N2CCOCC2)cc1Cl` (stereo not drawn), -7.51% (inactive); for `CCOC(=O)c1c(-c2ccccc2)oc2ccc(OCC(=O)O)cc12`, -1.55% (inactive).
Same read-out and setting: for `CC1CCCCC1NC(=O)c1nnc(Cc2ccc(Cl)cc2)o1` (stereo not drawn) the value was -2.17% (inactive); for `Cc1cc(-n2c(C)cc(C(=O)CSc3nncn3C(C)C)c2C)no1`, -1.44% (inactive); for `COC(=O)c1ccc([C@H](NC(=O)c2ccco2)[C@]2(C)C[C@H]2C2CCCCC2)cc1`, -7.21% (inactive).
As for `COc1ccc(C(=O)c2ccc(N3CCN(C(=O)c4ccc(F)cc4)CC3)c(F)c2)cc1Br`, the inhibition was 4.82% (inactive).
The same measure, in the same setting: the figure for `Cc1ccccc1/C=C1\Oc2ccccc2C1=O` is 1.3% (inactive).
Take `O=C1Oc2ccccc2C(=O)/C1=C\N1CCN(c2ccccc2)CC1`: the inhibition is -8.28% (inactive).
On the same count and under the same terms, for `Cc1cc(C(=O)NNC(=O)c2c(-c3c(Cl)cccc3Cl)noc2C)no1` the value was 0% (inactive).
Still for that read-out and setting: for `CCc1ccc(OCC(O)CN2CCN(c3ccc(OC)cc3)CC2)cc1` (stereo not drawn) the value was -3.27% (inactive).
For `O=C(c1ccccc1)c1ccc(Oc2ccc(C(=O)O)c(C(=O)O)c2)cc1`, the inhibition is 2.64% (inactive). The inhibition under setting [1] was -1.5%.
The corresponding values for `CC(C)(C)C(=O)Nc1ccc(C(=O)Nc2cccc(Oc3ccc(C(=O)O)c(C(=O)O)c3)c2)cc1` are 9.79% (inactive) and -1.52%.
As to `COc1cc(-c2nc3ccccn3c2/N=C/c2ccc(F)cc2)ccc1O`, the inhibition is -1.47% (inactive).
The same measure, in the same setting: the figure for `O=C(c1ccc2c3c(cccc13)CC2)C1CCCN(Cc2ccncc2)C1` (stereo not drawn) is -3.47% (inactive); for `O=C(c1ccc2c3c(cccc13)CC2)C1CCCN(Cc2cccnc2)C1` (stereo not drawn) it is -8.53% (inactive).
Still for that read-out and setting: the figure for `O=C(NCCO)C(=O)NCC(c1cccs1)S(=O)(=O)c1ccc(F)cc1` (stereo not drawn) is 0% (inactive); for `CC(C)C[C@@H](CNC(=O)OC(C)(C)C)NC(=O)c1nc[nH]c1C(=O)N[C@@H](CC(C)C)C(=O)CNC[C@H](CC(C)C)NC(=O)c1nc[nH]c1C(=O)N[C@@H](Cc1c[nH]c2ccccc12)C(=O)OC(C)(C)C` it is -7.03% (inactive).
On the same count and under the same terms, the figure for `CC1(C)CC(=O)C=C(C(=O)N2CCCC(C(=O)c3cc(F)ccc3F)C2)O1` (stereo not drawn) is -6.28% (inactive); for `CCN(C1CCCCC1)S(=O)(=O)CCNC(=O)c1ccc2c(c1)OCO2` it is -2.2% (inactive); for `c1ccc2c(-n3cccn3)cccc2c1` it is -11.8% (inactive).
`Cc1ccn(-c2cc(O)c(-n3ccc(C)n3)cc2O)n1`: the inhibition was -6.11% (inactive).
`CCOc1ccccc1C(=O)OCC(=O)Nc1ccc(OC(F)F)cc1`: the inhibition is 0.68% (inactive). For the same molecule, the inhibition under setting [1] was -8.52%.
Turning to `COc1ccccc1/C=C1\SC(=S)N(N2C(=O)CCCC2=O)C1=O`, the inhibition was 0% (inactive).
On the same count and under the same terms, the figure for `COc1ccccc1/C=C1\SC(=S)N(Nc2nc(C)cc(C)n2)C1=O` is 7.21% (inactive).
For `COc1ccc(/C=C2\SC(=S)N(NS(=O)(=O)c3ccc(C)cc3)C2=O)c(OC)c1`, the inhibition is 16.5% (inactive).
`COc1ccc(OC)c(/C=C2\SC(=S)N(NS(=O)(=O)c3ccccc3)C2=O)c1`: the inhibition is 43.4% (inactive).
Same read-out and setting: the figure for `Cc1cc2cc(C#N)c(SCC(=O)Nc3nonc3C)nc2cc1C` is 3.66% (inactive).
As to `O=C(CSc1nnc2ccccn12)NC(=O)c1cccc([N+](=O)[O-])c1`, the inhibition is -2.72% (inactive).
Still for that read-out and setting: the figure for `Cc1nc(NN)nc(NCc2ccccc2)n1` is -1.54% (inactive).
Still for that read-out and setting: the figure for `CC[C@H]1c2[nH]c3ccccc3c2C[C@@H]2C(=O)N(c3ccc(F)cc3)C(=O)N21` is 0% (inactive); for `Cc1ccc(C(=O)NNC(=O)C2CSC3(C)CCC(=O)N23)cc1` (stereo not drawn) it is 5.19% (inactive); for `CC(=O)Nc1c(O)nc(SCC(=O)Nc2nnc(SCc3ccccc3)s2)[nH]c1=O` it is 3.91% (inactive).
The same measure, in the same setting: for `Cc1cc(=O)[nH]c(SCC(=O)Nc2nnc(SCc3ccccc3)s2)n1` the value was -1.48% (inactive); for `COc1cccc(CN2CCNC(=O)C2CC(=O)NCCc2ccccn2)c1` (stereo not drawn), -3.12% (inactive).
Consider `Cc1occc1C(=O)Nc1cnn(CCCC(=O)O)c1`, for which the inhibition is 0.32% (inactive).
Same read-out and setting: the figure for `O=C(CC(=O)NN=C1CCCCCC1)NCc1cccnc1` is -7.12% (inactive); for `CCOc1cc(/C=C2/SC(=S)N(Cc3ccccc3)C2=O)ccc1O` it is -16.7% (inactive).
Regarding `COc1cc(/C=C2/SC(=S)N(CC(=O)O)C2=O)ccc1OC(=O)c1ccco1`, the inhibition was -8.15% (inactive).
Still for that read-out and setting: for `CCOc1ccc(/C=C2\SC(=S)N(CCC(=O)O)C2=O)cc1` the value was 10.9% (inactive); for `COc1cc(/C=C2\SC(=S)N(CC(=O)O)C2=O)ccc1OC(=O)c1ccco1`, -6.52% (inactive).
On to `CCn1c(O)c(/C=C2\C=NN=C2c2ccccc2)sc1=S`, for which the inhibition is 1.56% (inactive).
`Cc1ccc(C2=NN(C(=O)CCC(=O)O)C(c3ccc4c(c3)OCO4)C2)cc1` (stereo not drawn): the inhibition was -1.55% (inactive).
With `COc1ccc(CNC(=O)CN(Cc2ccccc2F)C(=O)c2csnn2)cc1`, the inhibition is -7.27% (inactive).
On the same count and under the same terms, for `CCc1cccc2c1NC(=O)C21N2CCCC2C(C(=O)c2ccc3ccccc3c2)C12C(=O)Nc1ccccc12` (stereo not drawn) the value was -10.4% (inactive); for `Cc1c(Cl)cccc1NC(=O)CC1Sc2ccccc2NC1=O` (stereo not drawn), -2.59% (inactive); for `O=C(O)c1ccc(C(=O)C(=O)c2ccccc2)cc1`, -3.83% (inactive).
With `CCN(CC)c1ccc(C(=O)O)cc1`, the inhibition is -2.67% (inactive).
Still for that read-out and setting: for `O=C(Oc1ccc(/C=N/NC(=O)c2ccccn2)cc1)c1cccc(F)c1` the value was 0.65% (inactive); for `O=S(=O)(c1ccccc1)c1nc(-c2ccc(F)cc2)oc1NCC1CCCO1` (stereo not drawn), -1.48% (inactive); for `CC(C)NC(=O)C(=O)Nc1ccc2c(c1)N(S(=O)(=O)c1cccs1)CCC2`, 2.2% (inactive).
Still for that read-out and setting: for `CCn1c(-c2ccco2)nc2ccccc21` the value was -5.14% (inactive).
Take `c1coc(Cn2c(-c3ccco3)nc3ccccc32)c1`: the inhibition is -8.81% (inactive).
Same read-out and setting: the figure for `O=C(CCc1nc(-c2ccc(Cl)cc2)no1)NCc1ccccc1CN1CCOCC1` is 1.12% (inactive); for `CN(C)c1ccc(/C=C(\C#N)C(=O)c2ccccc2)cc1` it is -80.6% (inactive).
On the same count and under the same terms, for `O=C(C=Cc1cccc(Cl)c1)c1ccccc1` the value was -41.2% (inactive); for `CNC(=S)N(CCN(C)C)Cc1cc2cc3c(cc2[nH]c1=O)OCO3`, -3.53% (inactive); for `Cn1c(=O)cc(N)n(-c2ccccc2)c1=O`, 1.3% (inactive).
Turning to `O=C1c2ccccc2COc2ccc(O)cc21`, the inhibition is 4% (inactive).
Consider `Cc1ccnc(N2CCC(C(=O)Nc3ccc4c(c3)CCC4)CC2)n1`, for which the inhibition was -1.37% (inactive). The inhibition under setting [1] was -2.12%.
As for `CCc1nnc(NC(=O)CSc2nc(-c3ccc(OC)cc3)ns2)s1`, the inhibition was -9.71% (inactive).
Consider `CN(C)c1ccc(C(=O)c2ccccc2C(=O)O)c(O)c1`, for which the inhibition is -0.81% (inactive).
On to `CCN(CC)c1ccc(C(=O)c2ccccc2C(=O)O)c(O)c1`, for which the inhibition is 8.17% (inactive). Further, the inhibition under setting [1] came to 6.25%.
For `Cc1nc(N)nc(N(C)c2ccccc2)c1Br`, the inhibition was 3.09% (inactive).
The same measure, in the same setting: the figure for `O=C(COC(=O)C1CCN(S(=O)(=O)c2cccc3cccnc23)CC1)c1ccc([N+](=O)[O-])cc1` is -7.6% (inactive); for `O=S(=O)(Cc1ccccc1)N1CCN(Cc2ccc(F)cc2Cl)CC1` it is -4.55% (inactive); for `COc1ccc(C(c2c(C)n(C)n(-c3ccccc3)c2=O)c2c(C)n(C)n(-c3ccccc3)c2=O)cc1OC` it is -2.72% (inactive).
The same measure, in the same setting: the figure for `COc1ccc(C(C[N+](=O)[O-])c2c(C)[nH]n(-c3ccccc3)c2=O)cc1` (stereo not drawn) is -13.7% (inactive).
On the same count and under the same terms, for `COc1cc(C(c2c(C)[nH][nH]c2=O)c2c(C)[nH][nH]c2=O)cc(OC)c1OC` the value was 1.7% (inactive); for `COc1ccc(N=C(c2ccccc2)c2c(C)[nH]n(-c3ccccc3)c2=O)c(OC)c1`, -10.3% (inactive).

The values above are taken from PubChem BioAssay AID588689 (Southern Research Specialized Biocontainment Screening …, 2011).
